Out of some 310,000 compounds screened, about 1,200 (0.39%) were called active. These entries were drawn from the full list. Measured potencies and affinities stand elsewhere. A number with no mark means an inactive call. No rule for the calls is given here.
target: Large T antigen (Simian virus 40) (UniProt P03070); assay: TAg ATPase/helicase activity blockers – biochemical (AID 1903); settings: SV40 large T antigen ATPase/helicase inhibition assay; at 20 µM; hits give high values
Sequence (P03070 whole entry, looked up): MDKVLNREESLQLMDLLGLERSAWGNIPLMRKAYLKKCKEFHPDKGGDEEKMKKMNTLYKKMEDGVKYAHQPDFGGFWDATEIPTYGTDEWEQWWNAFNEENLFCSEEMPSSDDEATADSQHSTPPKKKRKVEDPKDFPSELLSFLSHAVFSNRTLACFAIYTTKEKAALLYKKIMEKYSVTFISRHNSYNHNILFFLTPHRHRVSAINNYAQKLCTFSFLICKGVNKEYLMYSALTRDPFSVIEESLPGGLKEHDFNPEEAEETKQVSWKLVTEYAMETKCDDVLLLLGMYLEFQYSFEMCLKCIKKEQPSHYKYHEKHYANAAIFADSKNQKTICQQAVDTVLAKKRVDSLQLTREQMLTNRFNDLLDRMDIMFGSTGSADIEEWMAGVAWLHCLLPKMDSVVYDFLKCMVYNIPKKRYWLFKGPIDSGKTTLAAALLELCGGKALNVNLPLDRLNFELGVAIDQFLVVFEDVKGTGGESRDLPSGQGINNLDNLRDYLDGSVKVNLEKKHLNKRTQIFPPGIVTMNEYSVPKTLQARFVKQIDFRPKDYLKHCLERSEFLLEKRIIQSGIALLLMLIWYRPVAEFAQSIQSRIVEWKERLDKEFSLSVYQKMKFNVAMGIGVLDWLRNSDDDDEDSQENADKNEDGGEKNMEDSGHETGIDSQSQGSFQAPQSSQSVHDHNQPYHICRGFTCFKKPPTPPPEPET

SMILES	inhibition [%]
CCN(CC)S(=O)(=O)c1ccc(N=Nc2c(N)[nH]c(=O)[nH]c2=O)cc1	12.4
O=C(CCn1c(=S)[nH]c2ccccc2c1=O)NCCc1ccccc1	4.97
O=C(CCn1c(=S)[nH]c2ccccc2c1=O)NCCc1ccc(Cl)cc1	7.2
CC(=O)NC(CC(=O)N1CCCC1)c1ccccc1 (stereo unspecified)	21.8
O=C(NCc1ccc2c(c1)OCO2)c1ccc2c(c1)S(=O)(=O)c1ccccc1C2=O	0.8
Cn1c(=O)oc2cc(S(=O)(=O)NC3CCCCCCC3)ccc21	-1.85
Cn1c(=O)oc2cc(S(=O)(=O)NC3CCCCC3)ccc21	-17.1
CCCCC(=O)Nc1ccc(C(=O)NCCc2ccc(S(N)(=O)=O)cc2)cc1	1.78
N=c1c2c(ncn1Cc1ccco1)Oc1cc(O)ccc1C2c1ccccc1 (stereo unspecified)	26.2
O=C1NN(c2ccccc2)C(=O)/C1=C\c1ccccc1	17.5
O=C1NN(c2ccccc2)C(=O)/C1=C/c1cccs1	28.5
COc1ccc(-c2nc(CS(=O)(=O)CC(=O)NCCCc3ccccc3)c(C)o2)cc1	-0.82
O=C(OCC(=O)N1CCCc2ccccc21)c1cc(S(=O)(=O)N2CCOCC2)ccc1Cl	15.5
O=C(COc1ccc2ccccc2c1Br)NCc1ccccn1	9.07
Cc1ccc(NS(=O)(=O)c2cc3c4c(c2)CC(=O)N4CCC3)cc1C	7.5
Cc1ccc(S(=O)(=O)Nc2ccc(N(C)C)cc2)cc1	37.5
CCN(CC)S(=O)(=O)c1cc(NS(=O)(=O)c2cccc(Cl)c2)ccc1C	2.93
CN(C)c1ccc(S(=O)(=O)c2ccc(Cl)cc2)cc1	1.2
Cc1cccc(C)c1NS(=O)(=O)c1cc2c3c(c1)CC(=O)N3CCC2	-3.87
CN(C)c1ccc(NS(=O)(=O)c2cc(Cl)ccc2Cl)cc1	25.6
O=C(CN1C(=O)C(=O)N(Cc2ccco2)C1=O)c1c[nH]c2ccccc12	28.3
C=CCc1ccc(OCCOCCOc2ccccc2[N+](=O)[O-])c(OC)c1	-1.8
C=CCOc1ccc(C2c3c(oc4ccccc4c3=O)C(=O)N2CCCN2CCOCC2)cc1 (stereo unspecified)	10.1
O=C(COn1nnc2ccc(Cl)cc21)Nc1ccc(F)cc1	19.7

SMILES	inhibition [%]
COc1cc(/C=C2\N=C(C)OC2=O)cc(Cl)c1OC(C)=O	13.6
CC(=O)NC1CC2CCCC(C1)N2S(=O)(=O)c1cccc(F)c1 (stereo unspecified)	2.38
COc1ccc(S(=O)(=O)Nc2cccc(-c3ccc4nncn4n3)c2)c(OC)c1	12.4
Cc1ccc(Nc2c(-c3ccc(C)o3)nc3ncccn23)cc1	33.8
Brc1ccc(-c2nc3ncccn3c2NC2CCCCC2)o1	12.4
Cc1ccc(-n2cc(CCCCCCCCC(=O)O)nn2)cc1	8.47
COc1ccc(/C=N/NC(=O)CN2CCSCC2)c(OC)c1	17.5
COC(=O)/C=C/C(=O)Nc1cccc(C(F)(F)F)c1	17.3
COc1ccc(NC(=O)/C=C/C(=O)O)cc1Cl	4.09
CCCCC(=O)c1ccc(O)cc1	4.42
O=C(CCCC(=O)c1ccc(O)cc1)c1ccc(O)cc1	9
COc1ccc(N2CCN(C(=O)C3COc4ccccc4O3)CC2)cc1 (stereo unspecified)	15.2
O=C(O)CCCC(=O)N(Cc1ccccc1)Cc1ccccc1	8.76
COc1ccc(OC)c(S(=O)(=O)N2CCC(C(=O)N3CCc4ccccc4C3)CC2)c1	-3.29
Cc1ccc(C(=O)Nc2nc(=O)n(C(=O)c3ccccc3Cl)s2)cc1	6.99
COc1ccc(Nc2cc(Nc3ccc(OC)cc3)ncn2)cc1	6.82
CN(C)c1ccc(Nc2ccc([N+](=O)[O-])cn2)cc1	32.5
COc1ccc(S(=O)(=O)N2CCCN(CC(=O)Nc3ccc4c(c3)OCO4)CC2)cc1	-44.5
O=C(COC(=O)C1=COCCO1)NC1CCCCC1	4.07
CCOC(=O)C1=C(C)N=c2s/c(=C3/C(=O)Nc4ccccc43)c(=O)n2C1c1ccc(C)cc1 (stereo unspecified)	24.6
COC(=O)C1=C(C)N=c2s/c(=C3\C(=O)Nc4ccccc43)c(=O)n2C1c1ccccc1 (stereo unspecified)	12.3
O=C(CCCC(=O)NCCc1ccccc1)NCCc1ccccc1	3.18
Cc1ccc(-c2noc(C3CCCN(S(=O)(=O)c4ccc5ccccc5c4)C3)n2)o1 (stereo unspecified)	-0.86
Cc1ccc(S(=O)(=O)N2CCCC(c3nc(-c4ccc(C)o4)no3)C2)cc1 (stereo unspecified)	6.08

SMILES	inhibition [%]
CC(C)(C)c1cc(-c2nc(N)nc(N)n2)cc(C(C)(C)C)c1	6.71
COc1cccc(CN2CCCC(N3CCc4ccccc4C3)C2)c1O (stereo unspecified)	11.4
CC1CCN(C2=C(NS(=O)(=O)c3ccc(Cl)cc3)C(=O)c3ccccc3C2=O)CC1	16.2
COc1ccc(NC(=O)Nc2ccc(O)c3ccccc23)cc1	27.9
COc1ccc(C(=O)Nc2cccc3ccccc23)cc1	16.2
CC1(C)Cc2ccccc2C(=C(C#N)C#N)N1	4.69
CCOC(=O)c1ccc(NC(=O)c2cc3ccccc3o2)cc1	8.26
O=C1N/C(=C\c2ccccc2)C(O)=C1C=NCc1ccccc1	18.3
O=C1N/C(=C/c2ccc(Br)cc2)C(O)=C1C=NCc1ccccc1	4.99
COC1=C(Nc2ccc(C)cc2)C(=O)c2ccccc2C1=O	3.75
COC1=C(Nc2ccccc2)C(=O)c2ccccc2C1=O	-28.6
Cc1ccc(-c2nc(CS(=O)CC(=O)NCCN3CCOCC3)c(C)o2)cc1 (stereo unspecified)	-1.85
CC(=O)Cc1nsc(Nc2ccc(F)cc2)n1	5.39
CCOc1ccc(NC(=O)CN(C)CC(=O)Nc2ccc(Br)cc2F)cc1OCC	2.33
COC(=O)CCCC1=CC2=CC(=O)C(C)(OC(=O)c3ccc(Cl)nc3)C(=O)C2=CO1 (stereo unspecified)	23.8
Cc1ccc(NC(=S)NNc2ccc([N+](=O)[O-])cc2S(=O)(=O)Nc2ccccc2C(=O)O)cc1C	31.6
O=C(O)c1ccccc1Nc1ccc(OC(F)F)cc1	10.8
CCN(CC)S(=O)(=O)c1ccc(/C=C/C(=O)OCC(=O)Nc2ccc(S(N)(=O)=O)cc2)cc1	0.26
O=C(COc1ccc(Cl)cc1)NC1=NN(c2ccccc2)C(=O)C1	18.7
CC(=O)NC1=NN(c2ccccc2)C(=O)C1	13.1
COc1ccc(-c2nc3cc(C)ccn3c2NC(=O)c2ccccc2OC)cc1	9.33
COc1ccc(NC(=O)CSCC(=O)NCCc2ccccn2)cc1	0.35
CNCCc1ccccn1	13.3
COCCN1Cc2cccc(C(=O)Nc3cccnc3)c2C1=O	1.93

SMILES	inhibition [%]
COc1cccc(CC(=O)OCC(=O)N(C)CC(=O)Nc2ccc(Cl)c(C(F)(F)F)c2)c1	5.39
CCOc1ccccc1N(CC(=O)NC1CCCCC1)C(=O)CCC(=O)Nc1cc(C)ccn1	-4.71
Brc1ccc(-c2csc(NNC3=NCCCCC3)n2)cc1	21.1
c1ccc(-c2csc(NC3=NCCCCC3)n2)cc1	-1.35
CCOC(=O)CN1C(=O)S/C(=C/c2ccc(N3CCCCC3)o2)C1=O	-40.7
O=C1NC(=O)/C(=C/c2ccc(N3CCOCC3)o2)N1	35.9
COC(=O)CN1C(=O)S/C(=C/c2ccc(N3CCCCC3)o2)C1=O	22.2
O=C1NC(=O)/C(=C\c2ccc(N3CCOCC3)o2)N1	12.2
COc1ccc(-c2cn(Cc3ccc(C(N)=O)cc3)c(CCN)n2)cc1	15.2
CCc1ccc(N2CC(C(=O)Nc3cc(C)on3)CC2=O)cc1 (stereo unspecified)	7.18
COc1ccc(S(=O)(=O)N2CCc3cc4c(cc3C2C)OCCCO4)cc1 (stereo unspecified)	-0.77
O=C(/C=C/c1cccc([N+](=O)[O-])c1)NCC1CCCO1 (stereo unspecified)	1.2
CCNc1c(NC(=O)C2CCC(C)CC2)c(=O)oc2ccccc12 (stereo unspecified)	7.89
N#CCn1nnc(-c2ccc3c(c2)OCO3)n1	5.17
COc1cc2nc(C3CCC3)nc(N3CCN(c4ccccn4)CC3)c2cc1OC	3.99
O=C(N/N=C/c1ccc(N2CCOCC2)s1)c1ccccc1Br	28.7
CC(C)(C)OC(=O)N/N=C\c1ccc([N+](=O)[O-])s1	9.37
Clc1cccc(N/N=C/c2ccc(N3CCOCC3)s2)c1	0.11
O=C(N/N=C/c1ccc(N2CCOCC2)s1)c1ccccc1Cl	19.1
Cc1cc(-c2cc(-c3ccc(Cl)cc3)on2)nc(NCC2CC2)n1	19.1
COC(C/C=C/[C@@H](O)[C@H](C)OCc1ccccc1)OC	7.24
COc1cc2[nH]c(=O)n(CCCCCC(=O)NCCCN3CCOCC3)c(=O)c2cc1OC	9.95
Nc1c(N)c2ccccc2oc1=O	3.21
O=C1CCC(C(=O)NCCN2C(=O)S/C(=C\c3cccnc3)C2=O)=NN1	9.31
